Assay results published in PubChem BioAssay (EPA / NIEHS).
Records with an inconclusive call do not appear. Where a structure was tested more than once in an assay, its records may differ in their call. Calls of active or inactive are those of the source. The calls were made as follows, unless noted: active = hit-call score of the fitted dose curve at least 0.9, where 1 is the maximum; inconclusive = response in the unintended direction; inactive = score below 0.9.

Assays:
[1] = ATG_VDRE_CIS: Attagene CIS-FACTORIAL HepG2 Assay for human Vitamin D Receptor Element (VDRE) (AID 2282968; active = hit-call score of the fitted dose curve at least 0.9, where 1 is the maximum; inactive = score below 0.9); conditions: HepG2 VDRE cis-reporter transcription, actives raise or lower the signal
How it was run: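 Measures endogenous factor activity through cis-element-driven reporter transcripts in transiently transfected HepG2. Cells are treated 24 h; reporter mRNA is quantified by RT-PCR and capillary electrophoresis; fitting is bidirectional.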

[2] = target: Nuclear receptor subfamily 1 group I member 3 (Homo sapiens) (UniProt Q14994); assay: ATG_CAR_TRANS: Attagene TRANS-FACTORIAL HepG2 Assay for human Constitutive Androstane Receptor (CAR) (AID 2282969); conditions: HepG2 Attagene TRANS-FACTORIAL CAR reporter;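 also: activators raise reporter mRNA above DMSO so AC50 marks induction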
How it was run: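 Signal is reporter mRNA induction relative to DMSO, measured 24 h after dosing by RT-PCR with fluorescent primer extension and capillary electrophoresis. Human HepG2 liver cells carried transiently transfected chimeric NR-Gal4/GAL4-UAS reporter constructs.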

[3] = target: Estrogen receptor (Homo sapiens) (UniProt P03372); assay: ATG_ERa_TRANS: Attagene TRANS-FACTORIAL HepG2 Assay for human Estrogen Receptor alpha (ERa) (AID 2282970); conditions: HepG2 Attagene TRANS ERa GAL4 reporter, mRNA
How it was run: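 Transfected HepG2 cells carrying GAL4-UAS-driven reporter units were dosed for 24 hours. Total RNA was reverse-transcribed, reporter sequences PCR-amplified, FAM-labelled, HpaI-digested and resolved by capillary electrophoresis. Increases over DMSO control defined activity.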

[4] = target: X-box-binding protein 1 (Homo sapiens) (UniProt P17861); assay: ATG_Xbp1_CIS: Attagene CIS-FACTORIAL HepG2 Assay for human X-box Binding Protein 1 (XBP1) (AID 2282972; active = hit-call score of the fitted dose curve at least 0.9, where 1 is the maximum; inactive = score below 0.9); conditions: HepG2 XBP1 cis-element reporter, Attagene multiplex; actives raise or lower the signal
How it was run: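 Read-out: fluorescent reporter mRNA fragments resolved by capillary electrophoresis after RT-PCR. Human HepG2 liver cells carried transfected cis-promoter reporter units and were exposed to chemicals for 24 hours. Gain or loss of signal fitted relative to DMSO baseline.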

[5] = ATG_M_19_TRANS: Attagene TRANS-FACTORIAL HepG2 Assay for M19 Transcription Factor (Internal Marker) (AID 2282974); conditions: HepG2 Attagene TRANS-FACTORIAL M19 internal marker reporter
How it was run: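 After transfection of HepG2 with GAL4-UAS-driven reporter constructs, cells are dosed for 24 h. Total RNA is reverse-transcribed, reporter sequences PCR-amplified and labelled, then HpaI-digested and sized by capillary electrophoresis.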

[6] = target: Steroid hormone receptor ERR1 (Homo sapiens) (UniProt P11474); assay: ATG_ERRa_TRANS: Attagene TRANS-FACTORIAL HepG2 Assay for human Estrogen-Related Receptor alpha (ERRa) (AID 2282971); conditions: HepG2 Attagene TRANS reporter, ERRa transactivation
How it was run: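 HepG2 cells were transiently transfected with multiple GAL4-UAS reporter units, then dosed with compound for 24 h. Total RNA was reverse-transcribed, reporter cDNA PCR-amplified and fluorescently labelled, and fragments resolved by capillary electrophoresis; induction was compared with DMSO.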

[7] = target: Androgen receptor (Homo sapiens) (UniProt P10275); assay: ATG_AR_TRANS: Attagene TRANS-FACTORIAL HepG2 Assay for human Androgen Receptor (AR) (AID 2282973); conditions: HepG2 Attagene TRANS-FACTORIAL AR reporter transcription
How it was run: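 Transfected HepG2, 24 h treatment, chimeric NR-Gal4 driving GAL4-UAS reporters. mRNA induction by RT-PCR/capillary electrophoresis fluorescence; DMSO as negative control and baseline.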

[8] = target: Glucocorticoid receptor (Homo sapiens) (UniProt P04150); assay: ATG_GR_TRANS: Attagene TRANS-FACTORIAL HepG2 Assay for human Glucocorticoid Receptor (GR) (AID 2282978); conditions: HepG2 Attagene TRANS GR reporter, mRNA transcription;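 also: activators score as hits since higher reporter transcript over DMSO is fitted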
How it was run: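 Multiplexed TRANS reporter system, HepG2; 24 h exposure; RNA → oligo(dT) RT → reporter-specific PCR → 6-FAM primer extension → HpaI cut → CE fluorescence. Gain-of-signal vs DMSO.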

[9] = ATG_GAL4_TRANS: Attagene TRANS-FACTORIAL HepG2 Assay for GAL4 (Internal Marker) (AID 2282976); conditions: HepG2 Attagene TRANS GAL4 internal marker reporter
How it was run: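 Fluorescence from capillary electrophoresis of labelled RT-PCR products quantifies reporter mRNA induction after 24 h dosing of HepG2 cells carrying transfected GAL4-UAS reporter transcription units. Vehicle DMSO serves as baseline.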

[10] = target: Estrogen-related receptor gamma (Homo sapiens) (UniProt P62508); assay: ATG_ERRg_TRANS: Attagene TRANS-FACTORIAL HepG2 Assay for human Estrogen-Related Receptor gamma (ERRg) (AID 2282977); conditions: HepG2 Attagene TRANS reporter, ERRg transactivation;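 also: hits increase reporter signal over DMSO so potencies reflect activators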
How it was run: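 Exogenous NR-Gal4 chimera activity was assessed in HepG2 cells bearing transfected GAL4-UAS reporters. After 24 h dosing, total RNA underwent RT-PCR, fluorescent primer extension and HpaI digestion before capillary electrophoresis, with gain of signal scored against DMSO.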

Measured: AC50

Glucocorticoid receptor (Homo sapiens), sequence (P04150 whole entry, looked up): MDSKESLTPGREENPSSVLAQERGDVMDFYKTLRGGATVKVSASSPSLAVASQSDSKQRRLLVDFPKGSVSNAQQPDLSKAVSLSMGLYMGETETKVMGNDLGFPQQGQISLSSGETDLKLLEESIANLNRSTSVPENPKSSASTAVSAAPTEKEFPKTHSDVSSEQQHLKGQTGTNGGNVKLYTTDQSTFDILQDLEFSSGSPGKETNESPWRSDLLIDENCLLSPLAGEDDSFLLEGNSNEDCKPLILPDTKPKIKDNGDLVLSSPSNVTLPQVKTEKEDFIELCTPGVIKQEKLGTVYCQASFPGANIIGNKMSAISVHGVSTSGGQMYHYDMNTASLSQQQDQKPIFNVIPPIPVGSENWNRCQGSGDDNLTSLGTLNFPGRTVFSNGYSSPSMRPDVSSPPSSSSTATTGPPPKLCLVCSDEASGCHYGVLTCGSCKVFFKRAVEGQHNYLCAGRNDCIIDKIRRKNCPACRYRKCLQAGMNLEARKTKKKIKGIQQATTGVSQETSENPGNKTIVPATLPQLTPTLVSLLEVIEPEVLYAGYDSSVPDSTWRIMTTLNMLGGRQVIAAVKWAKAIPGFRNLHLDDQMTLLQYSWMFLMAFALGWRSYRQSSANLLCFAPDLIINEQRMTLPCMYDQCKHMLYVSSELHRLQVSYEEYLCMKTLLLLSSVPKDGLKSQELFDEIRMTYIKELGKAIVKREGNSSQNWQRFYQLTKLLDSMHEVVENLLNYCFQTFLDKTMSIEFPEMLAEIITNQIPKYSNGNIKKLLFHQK
Steroid hormone receptor ERR1 (Homo sapiens), sequence (P11474 whole entry, looked up, the tested form may be a part): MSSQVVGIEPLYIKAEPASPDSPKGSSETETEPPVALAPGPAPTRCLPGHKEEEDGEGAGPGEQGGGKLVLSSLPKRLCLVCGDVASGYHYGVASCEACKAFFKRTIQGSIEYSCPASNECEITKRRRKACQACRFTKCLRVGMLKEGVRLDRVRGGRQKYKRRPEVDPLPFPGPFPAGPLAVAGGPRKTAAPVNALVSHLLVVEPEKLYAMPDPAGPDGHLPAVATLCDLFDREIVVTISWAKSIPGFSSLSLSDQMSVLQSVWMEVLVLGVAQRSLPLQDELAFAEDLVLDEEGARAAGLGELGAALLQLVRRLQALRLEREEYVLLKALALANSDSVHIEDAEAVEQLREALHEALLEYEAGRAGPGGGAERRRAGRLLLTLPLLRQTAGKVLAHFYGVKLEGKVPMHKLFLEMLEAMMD
Nuclear receptor subfamily 1 group I member 3 (Homo sapiens), sequence (Q14994 whole entry, looked up, the tested form may be a part): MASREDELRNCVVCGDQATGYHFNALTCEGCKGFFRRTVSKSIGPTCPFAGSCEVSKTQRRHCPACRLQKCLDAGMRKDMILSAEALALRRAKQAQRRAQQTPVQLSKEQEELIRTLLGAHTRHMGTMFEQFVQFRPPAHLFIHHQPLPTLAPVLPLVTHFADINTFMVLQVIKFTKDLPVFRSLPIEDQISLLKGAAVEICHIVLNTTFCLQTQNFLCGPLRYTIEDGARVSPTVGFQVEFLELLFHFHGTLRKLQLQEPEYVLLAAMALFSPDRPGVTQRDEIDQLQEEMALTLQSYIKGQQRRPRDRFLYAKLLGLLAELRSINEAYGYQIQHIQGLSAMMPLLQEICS
X-box-binding protein 1 (Homo sapiens), sequence (P17861 whole entry, looked up, the tested form may be a part): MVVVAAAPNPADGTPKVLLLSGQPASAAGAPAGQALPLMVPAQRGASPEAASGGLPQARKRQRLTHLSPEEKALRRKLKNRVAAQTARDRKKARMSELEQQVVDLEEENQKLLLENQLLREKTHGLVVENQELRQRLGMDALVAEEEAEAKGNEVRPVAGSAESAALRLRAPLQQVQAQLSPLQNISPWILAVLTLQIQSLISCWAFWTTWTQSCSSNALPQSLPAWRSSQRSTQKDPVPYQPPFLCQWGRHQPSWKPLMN
Estrogen receptor (Homo sapiens), sequence (P03372 whole entry, looked up, the tested form may be a part): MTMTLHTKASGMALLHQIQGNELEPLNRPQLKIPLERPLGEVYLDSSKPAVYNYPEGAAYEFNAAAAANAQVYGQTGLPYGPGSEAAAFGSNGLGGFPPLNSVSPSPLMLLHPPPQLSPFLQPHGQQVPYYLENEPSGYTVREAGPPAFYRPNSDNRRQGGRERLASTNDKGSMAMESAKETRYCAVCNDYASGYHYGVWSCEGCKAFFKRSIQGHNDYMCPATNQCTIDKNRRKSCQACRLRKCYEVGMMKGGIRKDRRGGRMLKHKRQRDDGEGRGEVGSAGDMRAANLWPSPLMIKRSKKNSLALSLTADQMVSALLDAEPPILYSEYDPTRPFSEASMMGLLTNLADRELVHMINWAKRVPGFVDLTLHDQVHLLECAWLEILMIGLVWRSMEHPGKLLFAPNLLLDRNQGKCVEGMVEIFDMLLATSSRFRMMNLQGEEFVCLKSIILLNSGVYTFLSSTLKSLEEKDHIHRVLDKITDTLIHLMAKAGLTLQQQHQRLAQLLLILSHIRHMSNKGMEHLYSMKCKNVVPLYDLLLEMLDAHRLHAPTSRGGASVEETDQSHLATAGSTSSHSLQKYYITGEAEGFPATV
Androgen receptor (Homo sapiens), sequence (P10275 whole entry, looked up, the tested form may be a part): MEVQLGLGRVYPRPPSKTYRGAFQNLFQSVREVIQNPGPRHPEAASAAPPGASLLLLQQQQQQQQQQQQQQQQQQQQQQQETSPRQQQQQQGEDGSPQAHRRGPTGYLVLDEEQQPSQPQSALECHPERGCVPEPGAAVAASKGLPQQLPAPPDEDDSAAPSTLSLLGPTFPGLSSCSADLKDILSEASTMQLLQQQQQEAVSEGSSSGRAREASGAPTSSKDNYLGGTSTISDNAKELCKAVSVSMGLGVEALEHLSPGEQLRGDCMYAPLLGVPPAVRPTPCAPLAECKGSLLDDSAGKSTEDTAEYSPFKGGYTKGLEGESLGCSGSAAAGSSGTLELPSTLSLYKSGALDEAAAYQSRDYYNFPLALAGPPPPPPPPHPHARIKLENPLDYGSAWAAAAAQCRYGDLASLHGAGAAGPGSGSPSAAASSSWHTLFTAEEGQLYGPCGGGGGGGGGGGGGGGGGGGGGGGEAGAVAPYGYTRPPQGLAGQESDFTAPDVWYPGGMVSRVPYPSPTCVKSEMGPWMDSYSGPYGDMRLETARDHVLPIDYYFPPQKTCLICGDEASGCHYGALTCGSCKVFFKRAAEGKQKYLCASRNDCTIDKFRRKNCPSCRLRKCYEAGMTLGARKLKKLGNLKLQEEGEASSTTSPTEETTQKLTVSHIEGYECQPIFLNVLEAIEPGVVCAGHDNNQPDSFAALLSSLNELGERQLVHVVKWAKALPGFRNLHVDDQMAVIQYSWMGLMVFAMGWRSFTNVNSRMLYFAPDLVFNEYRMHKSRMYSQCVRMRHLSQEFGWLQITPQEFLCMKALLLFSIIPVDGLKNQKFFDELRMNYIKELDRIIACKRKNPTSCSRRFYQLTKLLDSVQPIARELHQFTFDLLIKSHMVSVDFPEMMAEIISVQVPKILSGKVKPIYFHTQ
Estrogen-related receptor gamma (Homo sapiens), sequence (P62508 whole entry, looked up, the tested form may be a part): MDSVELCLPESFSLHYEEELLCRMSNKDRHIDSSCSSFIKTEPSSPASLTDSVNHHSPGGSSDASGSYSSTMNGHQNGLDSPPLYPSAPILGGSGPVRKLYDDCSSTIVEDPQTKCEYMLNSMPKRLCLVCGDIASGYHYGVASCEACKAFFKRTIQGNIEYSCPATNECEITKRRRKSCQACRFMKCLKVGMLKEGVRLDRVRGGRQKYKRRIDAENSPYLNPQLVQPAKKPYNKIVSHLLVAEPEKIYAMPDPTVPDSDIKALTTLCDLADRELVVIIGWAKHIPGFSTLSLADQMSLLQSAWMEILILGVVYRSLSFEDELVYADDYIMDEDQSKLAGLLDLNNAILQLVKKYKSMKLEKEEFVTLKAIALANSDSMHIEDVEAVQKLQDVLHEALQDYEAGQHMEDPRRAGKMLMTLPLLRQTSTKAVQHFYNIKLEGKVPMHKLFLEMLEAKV

O=C(NC(=O)c1c(F)cccc1F)Nc1ccc(Cl)cc1
inactive: [1] | [2] | [3] | [4] | [5]

Cc1ccccc1OP(=O)(Oc1ccccc1C)Oc1ccccc1C
active: [1] 0.533 µM | [3] 1.3 µM
inactive: [2] | [6] | [7] | [5] | [8]

Cc1c([N+](=O)[O-])c(C)c([N+](=O)[O-])c(C(C)(C)C)c1[N+](=O)[O-]
active: [1] 1.84 µM | [3] 7.73 µM | [4] 100 µM
inactive: [2] | [5]

C=CCN=C=S
inactive: [1] | [2] | [3] | [6] | [5] | [9]

Cc1ccccc1OP(=O)(Oc1ccccc1)Oc1ccccc1
inactive: [2] | [6] | [4] | [5] | [9] | [8]
active: [1] 1.25 µM | [3] 3.57 µM

O=[N+]([O-])c1c2ccccc2cc2ccccc12
inactive: [1] | [2] | [6]
active: [3] 5.59 µM

CCCSP(=S)(OCC)Oc1ccc(Cl)cc1Cl (stereo unspecified)
active: [3] 2.91 µM
inactive: [1] | [2] | [6] | [8]

C1CCC(C2CCCCC2)CC1
active: [3] 27.9 µM
inactive: [1] | [2] | [4]

CC(C)=CC1C(C(=O)OCc2cccc(Oc3ccccc3)c2)C1(C)C (stereo unspecified)
inactive: [1] | [2] | [6] | [4] | [5] | [9]
active: [3] 12.8 µM

CC1(C)[C@H](C(=O)O[C@H](C#N)c2cccc(Oc3ccccc3)c2)[C@@H]1/C=C(\Cl)C(F)(F)F
inactive: [1] | [2] | [4] | [9] | [8]
active: [1] 0.502 µM

Cc1ccc(OP(=O)(Oc2ccc(C)cc2C)Oc2ccc(C)cc2C)c(C)c1
active: [1] 0.534 µM
inactive: [2] | [3] | [6] | [4] | [7] | [5] | [9] | [8]

CCOP(=S)(OCC)Oc1ccc(Cl)cc1Cl
active: [1] 13.9 µM | [3] 7.91 µM
inactive: [2] | [4] | [5]

ClCc1ccccc1CCl
active: [1] 13.5 µM | [4] 12.6 µM
inactive: [2] | [3]

OC(Cc1ccccc1Cl)(Cn1[nH]cnc1=S)C1(Cl)CC1 (stereo unspecified)
active: [1] 18 µM | [3] 5.83 µM | [4] 100 µM
inactive: [2] | [7] | [5]

CN(N=O)c1ccc([N+](=O)[O-])cc1
inactive: [1] | [2] | [3] | [4] | [5]

CC(C)(c1ccccc1)c1cc(-n2nc3ccccc3n2)c(O)c(C(C)(C)c2ccccc2)c1
inactive: [1] | [2] | [3] | [4]

CN(C)c1ccc(N=O)cc1
inactive: [1] | [2] | [3] | [6] | [4] | [10] | [8]

N#Cc1ccccc1N
inactive: [1] | [2] | [3] | [6] | [4] | [7] | [5] | [9]

CC(C)(C)c1cc([N+](=O)[O-])cc(C(C)(C)C)c1O
active: [1] 3.16 µM | [4] 4.78 µM
inactive: [2] | [3] | [6] | [5] | [10]

CN(C)[C@@H]1C(=O)C(C(N)=O)=C(O)[C@@]2(O)C(=O)C3=C(O)c4c(O)ccc(Cl)c4[C@@](C)(O)[C@H]3C[C@@H]12
inactive: [1]

CCOP(=S)(OCC)SCSc1cc(Cl)ccc1Cl
inactive: [1] | [2] | [3] | [4] | [5] | [9] | [8]

OC(Cc1ccccc1Cl)(Cn1cncn1)C1(Cl)CC1 (stereo unspecified)
active: [1] 26 µM | [3] 13.7 µM
inactive: [2] | [6] | [4] | [5] | [8]

Cc1cccc(N=Nc2ccc(N(C)C)cc2)c1
inactive: [2] | [3] | [4]
active: [1] 19.8 µM

O=C(O)COc1ccc(Cl)cc1
inactive: [1] | [2] | [3] | [6] | [4] | [5] | [9] | [8]

Nc1c(Oc2ccccc2)cc(O)c2c1C(=O)c1ccccc1C2=O
active: [1] 15 µM | [3] 7.82 µM
inactive: [2] | [4] | [5] | [9] | [8]

CC(C)(C1CCC(O)CC1)C1CCC(O)CC1 (stereo unspecified)
inactive: [1] | [2] | [4]
active: [3] 11.2 µM

O=C(Cl)OCCOCCOC(=O)Cl
inactive: [1] | [2] | [3] | [6] | [4] | [7] | [5]

COC(=O)c1cc(Oc2ccc(Cl)cc2Cl)ccc1[N+](=O)[O-]
active: [1] 10.8 µM
inactive: [2] | [3] | [4]
